Our source for the growth values is PubChem BioAssay (NCI).

Compounds without any hit were thinned out: in the full panel of roughly 83,000, 20% have a hit.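 Testing used 96-well plates and a 48-hour single-concentration exposure. Example: -40 means 40% of the starting cells died.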 Unmarked numbers belong to inactive results. Active and inactive are the calls of the source. How the source made its calls: active means growth percent below 10; inactive means the rest.

This assay concerns 786-0 renal. As to the kind of experiment: NCI-60 one-dose screen, 48 h (100 = growth as untreated, 0 = no growth, -100 = all killed). The settings on record: 10 µM unless noted.
For the compound `Oc1c(N=Nc2nn[nH]n2)ccc2ccccc12`, the growth was 102%. Regarding `CCN1CCN(c2nc(NNC(=O)Cc3ccccc3)nc(N3CCN(C(c4ccccc4)c4ccccc4)CC3)n2)CC1`, the growth is 64.1%. As for `COc1cc(-c2nnc(-c3nc(-c4cc(OC)c(OC)c(OC)c4)n4ccccc34)o2)ccc1N`, the figure is 68.6%. `CCOc1cc(/C=C/C(=O)CC(=O)/C=C/c2ccc(OC(=O)CNCCN(CC)CC)c(OCC)c2)ccc1OC(=O)CNCCN(CC)CC`: the growth was -91.6% (active). As for `Nc1ccc2c(c1Br)Cc1ccccc1-2`, the figure is 107%; as for `CCOC(=O)C1=CCC(n2cc(C)c(=O)[nH]c2=O)O1` (centres undefined), 105%; as for `COc1ccc(-c2nnc3c4[nH]cnc4ncn23)c(OC)c1`, 21.3%. As for `COc1ccc(N2CCN(CC(=O)N3CCN(c4nnc(-c5ccc(Cl)cc5)c(-c5ccc(Cl)cc5)n4)CC3)CC2)cc1`, the growth was 60.4%.

`O=C(O)c1ccc2cccnc2c1O`: the growth was 7.02% (active). Consider `COC(=O)[C@H]1[C@H]2C[C@@H]3c4[nH]c5cc(OC)ccc5c4CCN3C[C@H]2C[C@@H](OC(=O)/C=C/c2cc(OC)c(OC)c(OC)c2)[C@@H]1OC`, for which the growth was 58.9%.

For `COc1ccc2nc(-c3ccc(Cl)cc3)cc(-c3nnc(SCC(=O)Nc4ccc(C(C)=O)cc4)n3-c3ccccc3)c2c1`, the growth was 91.4%. On to `COc1cc(/C=C/C(=O)C(C(=O)/C=C/c2ccc(OC(=O)CCNC34CC5CC(CC(C5)C3)C4)c(OC)c2)C(=O)CCNC23CC4CC(CC(C4)C2)C3)ccc1OC(=O)CCNC12CC3CC(CC(C3)C1)C2` (centres undefined), for which the growth is -53.3% (active). Under `N#Cc1ccccc1C#Cc1ccccc1C#Cc1ccc(OCCCCCCOc2ccc(C#Cc3ccccc3C#Cc3ccccc3C#N)cc2)cc1` stands 98.4%.

Consider `O=CNc1ccc2c(c1)Cc1cc([N+](=O)[O-])ccc1-2`, for which the growth was 38.1%.

Consider `N#CC(C#N)C(C#N)C#N`, for which the growth was 101%. As for `N/C(=N\c1nc2ccccc2s1)NC(=O)Nc1ccccc1Cl`, the figure is 36.6%; as for `O=c1c2c(=NCCCN3CCCC3)cc3c(=O)n(CCCN4CCCC4)c(=O)c4c(NCCCN5CCCC5)cc(c(O)n1CCCN1CCCC1)c2c4-3`, -13.9% (active). Under `C/C(=C\CCc1ccsc1)CC/C=C(\C)CCCN1CCSCC1` stands 102%; under `CCCCCCCCCCNCCSS(=O)(=O)O`, 87.6%.

On to `O=C(Nc1ccccc1)c1cc(-n2cnc([N+](=O)[O-])c2)cc(-n2cnc([N+](=O)[O-])c2)n1`, for which the growth is 102%. As for `O=C1/C(=C/c2ccc(F)cc2)Cc2ccccc21`, the figure is 96%; as for `CCN(CC)c1ccc(N=C2C=CC(=O)C=C2NC(C)=O)cc1`, 111%; as for `C[C@H](C(=O)N[C@@H](Cc1ccc(-c2ccccc2)cc1)C(=O)NC1CC(C)(C)N(C)C(C)(C)C1)c1ccc(-c2ccccc2)c(F)c1`, -91.3% (active). Under `CSc1nc2nc3c(nc2c(=O)n1C)C(=O)c1ccccc1C3=O` stands -50.5% (active); under `O=C(C(=O)c1cc(Br)ccc1O)c1cc(Br)ccc1O`, 61.2%. As for `O=C1CSC(c2ccccc2O)N1c1nnc(Cn2ccnc2)o1` (centres undefined), the figure is 59.1%; as for `COc1cccc(N2CCN(CC(=O)N3CCN(c4nnc(-c5ccc(Cl)cc5)c(-c5ccc(Cl)cc5)n4)CC3)CC2)c1`, 79.4%; as for `NC(=O)NS(=O)(=O)c1ccc(N2N=C(C(F)(F)F)CC2c2cc(C(F)(F)F)cc(C(F)(F)F)c2)cc1` (centres undefined), 95.2%. With `CC(=O)N1N=C(c2ccc(C(F)(F)F)cc2)CC1c1ccc2c(c1)OCO2` (centres undefined), the growth was 87.4%.

Take `CCOc1cc(/C=C/C(=O)C(C(=O)/C=C/c2ccc(OC(=O)CNc3nnc(C)s3)c(OCC)c2)C(=O)CNc2nnc(C)s2)ccc1OC(=O)CNc1nnc(C)s1`: the growth is -73.7% (active). Take `CC(C)N(Cc1ccccc1)c1c(S)ssc1=S`: the growth was 10.6%.

For the compound `Nc1ccccc1-c1ccn[nH]1`, the growth was 98.9%. Under `COc1c(O)cc2c(c1CC=C(C)C)OC(=O)c1c(cc(O)c(CC=C(C)C)c1O)O2` stands 19.3%; under `COc1ccc2c(c1)c(CC(=O)[Se]C)c(C)n2C(=O)c1ccc(Cl)cc1`, 9.49% (active).
